8 compounds from ChEMBL document CHEMBL2218924, “A broad activity screen in support of a chemogenomic map for kinase signalling research and drug discovery” (Biochem J, 2013) can be followed below.

Assay [1] has as its target Mitogen-activated protein kinase 11 (Homo sapiens) (UniProt Q15759). The conditions noted are these: at 1 µM.
The target is the same in assay [2]. The conditions noted are these: at 10 µM.
Assay [3] has as its target T1, Mitogen-activated protein kinase 13 (Homo sapiens) (UniProt O15264).
T1 sequence (whole entry): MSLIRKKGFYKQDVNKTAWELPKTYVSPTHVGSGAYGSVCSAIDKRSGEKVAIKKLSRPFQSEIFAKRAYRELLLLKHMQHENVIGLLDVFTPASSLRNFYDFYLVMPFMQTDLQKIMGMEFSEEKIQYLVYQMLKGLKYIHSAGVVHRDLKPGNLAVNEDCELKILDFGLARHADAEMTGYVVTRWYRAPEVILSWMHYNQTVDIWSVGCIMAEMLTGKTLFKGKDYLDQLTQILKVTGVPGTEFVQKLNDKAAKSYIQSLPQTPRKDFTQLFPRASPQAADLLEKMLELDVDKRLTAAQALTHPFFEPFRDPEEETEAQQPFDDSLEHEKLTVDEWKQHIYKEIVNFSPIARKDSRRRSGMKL
The settings on record: at 1 µM.

Assay [4] addresses T1, Mitogen-activated protein kinase 13 (Homo sapiens). The conditions noted are these: at 10 µM.
Assay [5] has as its target T2, Serine/threonine-protein kinase Sgk3 (Homo sapiens) (UniProt Q96BR1).
T2 sequence (whole entry): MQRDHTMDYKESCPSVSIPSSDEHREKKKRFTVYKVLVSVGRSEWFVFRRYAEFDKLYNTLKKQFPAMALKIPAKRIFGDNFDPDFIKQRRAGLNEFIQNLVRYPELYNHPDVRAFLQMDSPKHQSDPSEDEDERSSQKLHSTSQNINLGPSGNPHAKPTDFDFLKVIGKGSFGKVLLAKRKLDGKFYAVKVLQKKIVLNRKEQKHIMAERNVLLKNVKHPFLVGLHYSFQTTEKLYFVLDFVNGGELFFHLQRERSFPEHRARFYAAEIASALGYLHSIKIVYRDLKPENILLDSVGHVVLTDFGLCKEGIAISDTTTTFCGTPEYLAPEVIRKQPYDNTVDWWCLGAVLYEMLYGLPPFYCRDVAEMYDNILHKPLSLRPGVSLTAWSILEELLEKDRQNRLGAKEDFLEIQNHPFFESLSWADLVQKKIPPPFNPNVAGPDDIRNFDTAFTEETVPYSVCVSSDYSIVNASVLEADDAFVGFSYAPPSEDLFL
The conditions noted are these: at 10 µM.

In assay [6] the target is Serine/threonine-protein kinase SIK1 (Homo sapiens) (UniProt P57059). The conditions noted are these: at 1 µM.
Assay [7] shares this target. The settings on record: at 10 µM.
Assay [8] deals with SRSF protein kinase 1 (Homo sapiens) (UniProt Q96SB4). The settings on record: at 1 µM.
The target is the same in assay [9]. The settings on record: at 10 µM.
The target in assay [10] is SRSF protein kinase 2 (Homo sapiens) (UniProt P78362). The conditions noted are these: at 1 µM.
For assay [11] the target is unchanged. The conditions noted are these: at 10 µM.
The target in assay [12] is Serine/threonine-protein kinase 33 (Homo sapiens) (UniProt Q9BYT3). The conditions noted are these: at 1 µM.
For assay [13] the target is unchanged. The conditions noted are these: at 10 µM.
Assay [14] deals with Serine/threonine-protein kinase PLK2 (Homo sapiens) (UniProt Q9NYY3). The settings on record: at 1 µM.
For assay [15] the target is unchanged. The settings on record: at 10 µM.
Assay [16] has as its target Tyrosine-protein kinase SYK (Homo sapiens) (UniProt P43405). The settings on record: at 1 µM.
For assay [17], the target named is T3, Serine/threonine-protein kinase Sgk1 (Homo sapiens) (UniProt O00141).
T3 sequence (whole entry): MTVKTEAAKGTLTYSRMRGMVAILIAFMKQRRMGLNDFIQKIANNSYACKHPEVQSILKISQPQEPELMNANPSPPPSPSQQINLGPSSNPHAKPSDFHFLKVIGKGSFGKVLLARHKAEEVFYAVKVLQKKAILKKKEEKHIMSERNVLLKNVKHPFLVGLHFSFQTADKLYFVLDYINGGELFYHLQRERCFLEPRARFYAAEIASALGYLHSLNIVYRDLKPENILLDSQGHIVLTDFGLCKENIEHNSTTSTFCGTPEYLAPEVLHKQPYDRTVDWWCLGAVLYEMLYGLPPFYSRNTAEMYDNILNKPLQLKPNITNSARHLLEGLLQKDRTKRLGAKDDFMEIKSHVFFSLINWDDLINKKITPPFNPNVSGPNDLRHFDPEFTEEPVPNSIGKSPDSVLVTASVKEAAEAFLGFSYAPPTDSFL
The settings on record: at 1 µM.

Assay [18] addresses T3, Serine/threonine-protein kinase Sgk1 (Homo sapiens). The conditions noted are these: at 10 µM.
The target in assay [19] is T4, Serine/threonine-protein kinase Sgk2 (Homo sapiens) (UniProt Q9HBY8).
T4 sequence (whole entry): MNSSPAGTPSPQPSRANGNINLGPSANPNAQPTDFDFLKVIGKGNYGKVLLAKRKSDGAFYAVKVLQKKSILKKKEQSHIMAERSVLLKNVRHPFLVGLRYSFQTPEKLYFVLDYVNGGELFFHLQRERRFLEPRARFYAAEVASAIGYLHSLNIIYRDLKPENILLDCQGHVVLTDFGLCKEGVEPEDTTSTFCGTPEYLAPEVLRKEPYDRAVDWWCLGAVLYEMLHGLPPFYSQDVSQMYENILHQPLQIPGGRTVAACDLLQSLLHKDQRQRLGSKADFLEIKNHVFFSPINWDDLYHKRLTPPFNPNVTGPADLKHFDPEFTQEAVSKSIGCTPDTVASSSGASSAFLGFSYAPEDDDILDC
The settings on record: at 1 µM.

Assay [20] has as its target T4, Serine/threonine-protein kinase Sgk2 (Homo sapiens). The conditions noted are these: at 10 µM.

SRSF protein kinase 2 (Homo sapiens), sequence (P78362 whole entry, looked up): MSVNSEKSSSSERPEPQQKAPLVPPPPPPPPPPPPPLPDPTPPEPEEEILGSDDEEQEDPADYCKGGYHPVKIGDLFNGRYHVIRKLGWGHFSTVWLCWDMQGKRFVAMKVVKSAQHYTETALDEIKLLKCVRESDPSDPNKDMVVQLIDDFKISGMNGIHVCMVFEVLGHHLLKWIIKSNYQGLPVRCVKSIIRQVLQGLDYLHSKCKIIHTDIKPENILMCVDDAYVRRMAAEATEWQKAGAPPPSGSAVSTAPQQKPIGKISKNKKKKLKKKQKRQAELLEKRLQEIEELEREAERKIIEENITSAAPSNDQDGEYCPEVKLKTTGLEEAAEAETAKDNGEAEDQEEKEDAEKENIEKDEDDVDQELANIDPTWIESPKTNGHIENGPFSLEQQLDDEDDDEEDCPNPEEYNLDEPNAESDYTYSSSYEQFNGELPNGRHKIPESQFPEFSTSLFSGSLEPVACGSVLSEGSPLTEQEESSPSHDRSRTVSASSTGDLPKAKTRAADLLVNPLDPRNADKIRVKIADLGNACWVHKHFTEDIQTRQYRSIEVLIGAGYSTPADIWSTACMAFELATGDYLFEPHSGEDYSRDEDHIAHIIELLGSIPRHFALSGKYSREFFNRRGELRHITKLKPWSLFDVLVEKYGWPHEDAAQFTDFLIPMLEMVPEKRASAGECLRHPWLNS
Serine/threonine-protein kinase 33 (Homo sapiens), sequence (Q9BYT3 whole entry, looked up): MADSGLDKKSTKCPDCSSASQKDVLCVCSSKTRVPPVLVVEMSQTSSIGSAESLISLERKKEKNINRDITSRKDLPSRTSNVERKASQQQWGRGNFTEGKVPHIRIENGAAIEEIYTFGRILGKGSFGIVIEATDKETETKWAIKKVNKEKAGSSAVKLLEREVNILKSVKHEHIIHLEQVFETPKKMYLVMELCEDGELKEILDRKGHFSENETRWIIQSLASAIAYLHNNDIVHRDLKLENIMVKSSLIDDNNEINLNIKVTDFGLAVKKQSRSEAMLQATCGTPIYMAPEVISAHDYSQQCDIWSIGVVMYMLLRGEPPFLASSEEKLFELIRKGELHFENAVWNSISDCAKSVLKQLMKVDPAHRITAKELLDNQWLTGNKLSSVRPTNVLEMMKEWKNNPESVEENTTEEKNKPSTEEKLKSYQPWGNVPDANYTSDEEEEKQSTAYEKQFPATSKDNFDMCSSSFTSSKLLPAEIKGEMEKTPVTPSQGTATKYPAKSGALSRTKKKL
Serine/threonine-protein kinase SIK1 (Homo sapiens), sequence (P57059 whole entry): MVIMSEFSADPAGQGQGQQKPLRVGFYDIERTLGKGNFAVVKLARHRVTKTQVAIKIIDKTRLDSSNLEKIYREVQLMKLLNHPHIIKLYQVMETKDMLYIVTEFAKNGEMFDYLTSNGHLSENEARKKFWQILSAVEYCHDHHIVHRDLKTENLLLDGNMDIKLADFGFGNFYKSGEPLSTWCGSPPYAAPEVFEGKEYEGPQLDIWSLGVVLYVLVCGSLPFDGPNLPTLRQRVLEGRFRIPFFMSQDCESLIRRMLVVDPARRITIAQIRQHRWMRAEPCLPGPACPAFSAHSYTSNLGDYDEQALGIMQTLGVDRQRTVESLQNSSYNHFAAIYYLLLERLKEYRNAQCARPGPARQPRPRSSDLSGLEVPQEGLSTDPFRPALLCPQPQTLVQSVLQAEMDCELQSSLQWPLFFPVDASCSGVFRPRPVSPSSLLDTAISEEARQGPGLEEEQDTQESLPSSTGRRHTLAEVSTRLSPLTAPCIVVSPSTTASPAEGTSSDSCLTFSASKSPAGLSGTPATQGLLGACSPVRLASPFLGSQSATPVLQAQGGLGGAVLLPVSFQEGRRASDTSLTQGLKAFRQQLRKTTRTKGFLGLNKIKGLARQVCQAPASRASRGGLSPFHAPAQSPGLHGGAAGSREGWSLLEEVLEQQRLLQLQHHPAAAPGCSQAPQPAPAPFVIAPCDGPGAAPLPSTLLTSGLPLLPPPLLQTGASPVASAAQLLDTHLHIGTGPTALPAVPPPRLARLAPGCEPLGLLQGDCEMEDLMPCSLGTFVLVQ
Mitogen-activated protein kinase 11 (Homo sapiens), sequence (Q15759 whole entry): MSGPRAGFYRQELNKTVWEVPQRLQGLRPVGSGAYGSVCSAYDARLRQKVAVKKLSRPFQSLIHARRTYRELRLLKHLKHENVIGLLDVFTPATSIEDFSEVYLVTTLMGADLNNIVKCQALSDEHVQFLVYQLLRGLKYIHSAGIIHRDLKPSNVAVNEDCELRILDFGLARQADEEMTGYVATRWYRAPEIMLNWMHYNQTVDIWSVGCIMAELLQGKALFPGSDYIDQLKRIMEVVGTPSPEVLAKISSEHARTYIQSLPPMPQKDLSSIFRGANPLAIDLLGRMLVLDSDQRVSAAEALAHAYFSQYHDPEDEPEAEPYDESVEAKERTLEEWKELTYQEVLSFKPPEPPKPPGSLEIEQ
SRSF protein kinase 1 (Homo sapiens), sequence (Q96SB4 whole entry): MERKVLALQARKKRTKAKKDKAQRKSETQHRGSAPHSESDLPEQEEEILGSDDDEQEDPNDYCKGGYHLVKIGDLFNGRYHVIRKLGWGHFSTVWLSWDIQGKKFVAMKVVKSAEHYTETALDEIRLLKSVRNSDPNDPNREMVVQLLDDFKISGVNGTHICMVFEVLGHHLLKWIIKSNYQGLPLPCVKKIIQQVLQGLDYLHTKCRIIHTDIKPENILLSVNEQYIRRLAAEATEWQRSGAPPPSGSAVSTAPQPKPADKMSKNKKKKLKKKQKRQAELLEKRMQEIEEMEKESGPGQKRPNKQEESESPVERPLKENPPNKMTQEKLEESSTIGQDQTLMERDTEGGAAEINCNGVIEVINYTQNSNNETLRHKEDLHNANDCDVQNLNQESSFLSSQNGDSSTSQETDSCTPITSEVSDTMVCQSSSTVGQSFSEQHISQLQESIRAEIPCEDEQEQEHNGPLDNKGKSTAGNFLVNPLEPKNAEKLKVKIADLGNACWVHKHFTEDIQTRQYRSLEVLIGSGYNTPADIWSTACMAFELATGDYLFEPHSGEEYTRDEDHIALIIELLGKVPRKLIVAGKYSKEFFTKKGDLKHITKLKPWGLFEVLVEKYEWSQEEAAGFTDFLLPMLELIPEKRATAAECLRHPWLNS
Serine/threonine-protein kinase PLK2 (Homo sapiens), sequence (Q9NYY3 whole entry, looked up): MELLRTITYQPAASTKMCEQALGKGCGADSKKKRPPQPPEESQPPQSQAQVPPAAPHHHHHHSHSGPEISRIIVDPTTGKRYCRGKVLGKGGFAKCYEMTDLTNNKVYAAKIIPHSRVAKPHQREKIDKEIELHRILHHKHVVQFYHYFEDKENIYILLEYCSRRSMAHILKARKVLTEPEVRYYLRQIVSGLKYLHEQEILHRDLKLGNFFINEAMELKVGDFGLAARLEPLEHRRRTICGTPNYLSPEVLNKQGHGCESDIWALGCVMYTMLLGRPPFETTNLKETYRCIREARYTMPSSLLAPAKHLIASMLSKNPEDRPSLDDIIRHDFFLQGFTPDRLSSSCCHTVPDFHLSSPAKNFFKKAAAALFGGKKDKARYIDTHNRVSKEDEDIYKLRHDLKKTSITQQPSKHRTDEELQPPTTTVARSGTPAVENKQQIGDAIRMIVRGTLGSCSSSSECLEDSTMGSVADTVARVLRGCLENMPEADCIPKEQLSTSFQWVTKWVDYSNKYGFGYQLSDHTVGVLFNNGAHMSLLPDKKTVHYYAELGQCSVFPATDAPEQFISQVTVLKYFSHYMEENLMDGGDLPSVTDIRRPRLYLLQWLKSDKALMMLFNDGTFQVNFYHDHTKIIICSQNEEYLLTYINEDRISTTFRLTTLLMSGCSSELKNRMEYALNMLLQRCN

For `COc1cc2ncnc(Nc3ccc(Oc4ccccc4)cc3)c2cc1OC`, the residual activity in assay [1] came to 102%; in assay [2], 90%; in [3], 110%; in assay [4], 96%; in assay [5], 125%; in assay [6] it was 66%. Further, the residual activity in assay [7] was found to be 8%; in assay [8], 106%; in assay [9], 90%; in [10], 105%; in assay [11] it was 90%; in assay [12], 98%. In addition, the residual activity in assay [13] is 88%; in assay [14] it was 104%; in assay [15] it was 105%; in assay [16], 110%.

Turning to `COc1cc2ncnc(Nc3ccc(NC(=O)c4ccccc4)cc3)c2cc1OC`, the residual activity in assay [1] came out at 103%; in assay [2], 97%; in assay [4], 72%; in assay [17], 141%; in assay [18] it was 79%; in assay [19] it was 95%. Besides, the residual activity was determined as 68% in assay [20]; 91% in assay [5]; 100% in assay [6]; 18% in [7]; 107% in assay [10]; 103% in assay [11]. The residual activity stood at 109% in assay [12], 108% in [13] and 85% in assay [15].

Take `CCN(CC)CCCCN1c2ccccc2Oc2ccc(Cl)cc21`: the residual activity in [1] stood at 106%; in [2] it was 101%; in assay [3] it was 111%; in assay [4], 99%; in [17], 135%; in [18], 80%. In addition, the residual activity in assay [19] turned out to be 104%; in [20] it was 102%; in [5], 105%; in assay [6], 114%; in assay [7], 59%; in [8], 101%. For the same compound, the residual activity in [9] was found to be 117%; in [10], 104%; in assay [11] it was 82%; in assay [12], 107%; in [13], 109%; in assay [14] it was 109%. The residual activity was determined as 104% in assay [15] and 137% in assay [16].

As to `Cn1cnc2cc3c(Nc4cccc(Br)c4)ncnc3cc21`, the residual activity in [2] was 89%; in assay [3] it was 107%; in assay [4], 99%; in assay [17], 102%; in [18] it was 91%; in assay [19] it was 94%. Further, the residual activity in assay [20] is 72%; in assay [5], 89%; in assay [6], 69%; in assay [7], 9%; in assay [8] it was 100%; in assay [9], 91%. For the same compound, the residual activity in [10] is 94%; in assay [11] it was 87%; in [12] it was 93%; in assay [13], 95%; in [14] it was 106%; in assay [15], 98%. Besides, the residual activity in assay [16] worked out at 129%.

`c1ccc(-c2n[nH]cc2-c2ccnc3ccccc23)nc1`: the residual activity in [1] is 99%; in assay [2], 76%; in assay [3] it was 106%; in [4] it was 101%; in assay [17] it was 97%; in assay [18], 95%. The residual activity came to 69% in [20]; 99% in [6]; 104% in assay [7]; 106% in assay [8]; 108% in assay [9]; 87% in assay [11]. The residual activity came to 97% in assay [12], 94% in assay [13], 102% in assay [14] and 96% in assay [15].

Regarding `O=[N+]([O-])c1ccc(-c2nc(-c3ccc(F)cc3)c(-c3ccncc3)[nH]2)cc1`, the residual activity is 5% in [1]; 3% in [2]; 102% in [3]; 99% in [4]; 81% in assay [17]; 104% in assay [18]. In addition, the residual activity in assay [19] stood at 120%; in [20], 94%; in assay [5] it was 95%; in [6] it was 130%; in assay [7], 106%; in [8], 109%. Further, the residual activity in [9] came to 109%; in assay [10], 98%; in assay [11], 85%; in assay [12], 104%; in assay [13] it was 101%; in assay [14], 103%. Further, the residual activity was determined as 104% in assay [15] and 118% in assay [16].

As to `N#CC(C#N)=C(N)/C(C#N)=C/c1ccc(O)cc1`, the residual activity in [3] is 118%; in assay [17], 95%; in [18], 86%; in assay [20], 75%; in assay [5], 81%; in assay [6], 90%. Moreover, the residual activity came to 75% in assay [7]; 100% in assay [8]; 95% in [9]; 97% in assay [12]; 97% in assay [13]; 63% in [15]. Moreover, the residual activity in [16] came to 116%.

For `Cc1nc2cc3nc(-c4cccs4)cnc3cc2n1C`, the residual activity was 100% in [1]; 97% in assay [2]; 112% in assay [3]; 103% in [4]; 113% in assay [17]; 104% in [19]. Further, the residual activity in [20] was determined as 64%; in assay [5], 98%; in assay [6] it was 100%; in assay [7] it was 88%; in assay [8] it was 99%; in assay [9], 107%. The residual activity in assay [10] was determined as 98%; in [11], 86%; in [12] it was 106%; in [13], 100%; in assay [14] it was 102%; in assay [15], 95%. Also, the residual activity in assay [16] turned out to be 131%.
